The record followed here is PubChem BioAssay AID1159537 (DiRusso Lab, Biochemistry Department, University of Nebraska, 2015).

About 370 (0.84%) of roughly 44,000 compounds were called active. How the calls were made is not given here. For the sample, actives were picked, then their nearest neighbours and some compounds at random.

This assay can be described thus: compounds raising algal triacylglycerol storage – qHTS, Chlamydomonas reinhardtii, primary screen (AID 1159537).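 Further: hits raise Nile Red signal meaning more stored TAG.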 Conditions: Chlamydomonas reinhardtii TAG, Nile Red fluorescence, 72 h; screened at 10 µM (by protocol). Background: Quantitative high-throughput screening tests each substance at several concentrations.
For `CCOc1ccc(NC(=O)C(=O)NCCc2ccc(Cl)cc2)cc1`, the result was inactive. The result for `O=C(COc1cccc([N+](=O)[O-])c1)Nc1ccc(-c2nnc(-c3ccco3)o2)cc1` reads “inactive”; that for `O=C(O)c1sc2ccccc2c1Cl`, “inactive”; that for `COc1cccc(NC(=O)CN2CCN(c3nc4ccc([N+](=O)[O-])cc4s3)CC2)c1`, “inactive”.

Turning to `O=C(COc1ccc(Cl)cc1)Nc1ccc(F)c(F)c1`, the compound was classed as inactive. In the case of `O=C1NCCCc2nc(N3CCOCC3)sc21`, the result was inactive. For the compound `CC(=O)c1ccc(NC(=O)c2ccc(CN(c3ccccc3)S(C)(=O)=O)cc2)cc1`, the call was inactive.

As for `CCOc1ccccc1NC(=O)COc1ccc(Br)c(C)c1`, the result was inactive. For `Cc1ccc(OCCOCCN2CCN(C)CC2)c(Br)c1`, the compound was called inactive.

With `O=C1CC(N2CCN(c3ccc([N+](=O)[O-])cc3)CC2)C(=O)N1c1cccc(Cl)c1` (stereo unspecified), the compound was classed as inactive.

As for `O=[N+]([O-])c1ccccc1OCCCCN1CCCCC1`, the outcome was inactive. `CCCC(=O)Nc1cccc(NC(=O)COc2ccc(C)c(C)c2)c1`: the compound was called inactive. Take `O=C(Nc1cccc(Cl)c1Cl)c1ccc(CN2CCOCC2)cc1`: the call was inactive. The result for `Cn1c(SCC(=O)Nc2ccccc2)nc2ccccc21` reads “inactive”; that for `COc1ccc(CNC(=O)C(c2ccccc2)c2ccccc2)cc1`, “inactive”; that for `COc1ccc(Cl)cc1N(CC(=O)NCC1CCCO1)S(C)(=O)=O` (stereo unspecified), “inactive”. Consider `CCN1CCN(C2CCN(Cc3ccccc3)CC2)CC1`, for which the call was inactive.

Regarding `Cc1ccc(OCCOCCN2CCOCC2)c([N+](=O)[O-])c1`, the compound was called active.

`O=C(Nc1ccccc1)Nc1ccccc1C(=O)N1CCOCC1`: the call was active. Take `COc1ccc(/C=C(/NC(=O)c2ccco2)C(=O)Nc2ccc([N+](=O)[O-])cc2)cc1`: the outcome was inactive.

On to `O=C(Nc1ccc([N+](=O)[O-])cc1Br)c1ccncc1`, for which the result was inactive.

For the compound `COc1c(S(=O)(=O)NCc2ccncc2)ccc(Cl)c1Cl`, the call was inactive. The result for `COc1ccc(-c2cn3c4ccccc4n(CCN4CCOCC4)c3n2)cc1` reads “inactive”; that for `Cc1ccc(-c2nc(-c3cccnc3)no2)cc1Cl`, “inactive”. Turning to `O=S(=O)(Nc1cccc(O)c1)c1ccc(-c2ccccc2)cc1`, the outcome was inactive. The result for `COc1ccc(N(CC(=O)Nc2ccc(C)cc2)S(C)(=O)=O)c(OC)c1` reads “inactive”; that for `O=C(C1=C(O)C(=O)N(c2ncccn2)C1c1cccc([N+](=O)[O-])c1)c1ccco1` (stereo unspecified), “inactive”; that for `NC(N)=NS(=O)(=O)c1ccc(NC(=O)c2ccc([N+](=O)[O-])cc2)cc1`, “inactive”. The result for `O=C(CCN1CCCC1)Nc1ccc2c(c1)CCC2` reads “inactive”; that for `Cc1cc(C)nc(NS(=O)(=O)c2ccc(N/C=C\C(=O)c3cccs3)cc2)n1`, “inactive”; that for `NC(=O)c1cc(NC(=O)CCC(=O)O)ccc1N1CCOCC1`, “inactive”.

`CC1CCN(c2ccc(C(=O)O)cc2[N+](=O)[O-])CC1`: the call was inactive. `CCOc1ccccc1NC1=NS(=O)(=O)c2ccccc21`: the outcome was inactive. Take `CCCCOc1ccc(N2C(=O)CC(N3CCN(c4ccccn4)CC3)C2=O)cc1` (stereo unspecified): the compound was called inactive. The result for `O=C(COc1ccc([N+](=O)[O-])cc1)Nc1ccc(Cl)cc1` reads “inactive”.

For the compound `Cc1cc(N/C=C/C(=O)c2cccs2)no1`, the compound was called inactive. Regarding `NCCNc1ccc([N+](=O)[O-])c(N2CCCCC2)c1`, the compound was called inactive. Turning to `Cc1ccc2oc(-c3ccc(C)c(N)c3)nc2c1`, the compound was called inactive. The result for `O=C(NCC1CCNCC1)C(=O)NC1CCCCC1` reads “inactive”.

`O=C(COc1ccc([N+](=O)[O-])cc1)Nc1cccc(Br)c1`: the outcome was inactive.

As for `COc1ccc(Cl)cc1NC(=O)CSc1nc2ncccc2[nH]1`, the outcome was inactive. For the compound `CC(=O)N(c1ccccc1)C1CC(C)Nc2ccccc21` (stereo unspecified), the result was inactive. The result for `Clc1ccc(-n2nnnc2SCc2nn[nH]n2)cc1` reads “inactive”; that for `Cc1ccc(C(=O)N2CCN(c3ccccc3)CC2)cc1`, “inactive”; that for `COc1cccc(OCCOc2ccc(C)cc2OC)c1`, “inactive”. The result for `O=C(COc1ccc(Br)cc1Cl)NCCO` reads “inactive”; that for `COc1cccc(NC(=O)Nc2nnc(-c3cccc(OC)c3)s2)c1`, “inactive”.

As to `COc1ccc(N=C2NC(=O)CC(C(=O)Nc3ccc(Cl)cc3)S2)cc1` (stereo unspecified), the outcome was inactive. Consider `Cc1ccc(CNC(=O)c2ccccc2Br)cc1`, for which the call was inactive.

For the compound `O=C(COc1ccc(Br)cc1)N1CCN(c2ccccc2F)CC1`, the result was inactive. The result for `Clc1cc(Br)ccc1OCCCCN1CCOCC1` reads “active”; that for `CS(=O)(=O)N(CC(=O)N1CCCCCC1)c1cccc(Cl)c1Cl`, “inactive”; that for `NNc1ncnc2sc3c(c12)CCCC3`, “inactive”. In the case of `CCOc1ccc2nc(SCC(=O)NC(C)=O)sc2c1`, the result was inactive. The result for `Cc1ccc(N2CCN(C3CCCCCC3)CC2)cc1` reads “active”. The result for `O=C1CC(NCCc2ccccc2)C(=O)N1c1ccc(F)cc1` (stereo unspecified) reads “inactive”; that for `Cc1ccc(C(=O)N(Cc2ccccc2)C(C)C)cc1[N+](=O)[O-]`, “inactive”; that for `CCOc1ccc(CN2CCCN(C)CC2)cc1`, “inactive”. On to `CCOc1ccc(-c2cc(C(=O)NCc3ccccn3)c3ccccc3n2)cc1`, for which the call was inactive. The result for `O=C(NCc1cccnc1)C(O)(c1ccccc1)c1ccccc1` reads “inactive”; that for `NC(=O)c1c(NC(=O)COc2ccc([N+](=O)[O-])cc2)sc2c1CCCC2`, “inactive”. The result for `NC(=O)c1ccc2[nH]c3c(c2c1)CCCC3` reads “inactive”. The result for `Cc1ccc(SCC(=O)Nc2ccc3c(c2)OCCO3)cc1` reads “inactive”; that for `C=CCNC(=O)COc1ccc(C)cc1Br`, “inactive”; that for `O=S(=O)(NCCN1CCOCC1)c1ccc(I)cc1`, “inactive”. On to `Cc1cccc(OCC(=O)Nc2cc(-c3nc4ncccc4o3)ccc2C)c1`, for which the compound was called inactive. In the case of `Cc1ccc(NC(=O)c2ccccc2Br)cc1C`, the compound was called inactive. In the case of `O=C(Nc1ccccc1C(=O)NCCN1CCOCC1)c1cccc(I)c1`, the outcome was inactive. The result for `O=C(O)c1ccc(C(=O)O)c(S(=O)(=O)c2cc(C(=O)O)ccc2C(=O)O)c1` reads “inactive”. As for `Cc1ccc(CN2CCOCC2)c(C)c1`, the result was inactive. The result for `Clc1ccccc1OCCCCN1CCOCC1` reads “active”; that for `Cc1cc(Cl)ccc1NC(=O)c1cccnc1`, “inactive”. The result for `COc1ccc(N(CC(=O)N(C)Cc2ccccc2)S(C)(=O)=O)cc1OC` reads “inactive”. Turning to `O=C1CC(N2CCCCCC2)C(=O)N1c1ccccc1` (stereo unspecified), the result was inactive.

For `CC(=O)c1nc2ccccc2n1Cc1ccccc1`, the compound was called inactive. The result for `Cc1ccc(C(C)C)cc1OCCN1CCCC1` reads “inactive”.
